Experimental data as given in PubChem BioAssay (NCATS).
Records with an inconclusive call do not appear. Calls follow the shape of the dose curve; as a rule, active = well fitted curve in either direction with a large enough effect (not every such curve was filed as active); inconclusive = small, poorly fitted or top-dose-only effect, or another doubt; inactive = flat fitted curve, though single readings scatter.

assay: AP1 Signaling Pathway (AID 357); details: ME-180 (cervical carcinoma) AP-1-bla reporter, EGF-induced, beta-lactamase ratio, 5 h; at 17.2 µM (top of the series) unless noted;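 also: ME-180 reporter cells stimulated with EGF at its EC50 level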
Summary of the method: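 A ratiometric CCF4 readout (405 nm excitation; 460 and 530 nm emission) quantified AP-1-driven beta-lactamase in ME-180 cells after 5 h with compound and EC50 EGF; AC50 values were derived for activators and inhibitors.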
% is scaled to controls: 0 for no effect and ±100 for the full control effect.

Activity change, negative = inhibition, inactive:
O=C(Nc1ccccn1)c1ccc(=O)[nH]n1 -7.67%
CCCCOc1ccccc1/C=c1/sc2nc(-c3oc4ccccc4c3C)nn2c1=O 4.54%
COc1cccc(-c2nn3c(-c4ccco4)nnc3s2)c1 -16%
Cc1cc(/C=N/n2cnnc2)c(C)n1-c1ccc2c(c1)OCO2 9.26%
Cc1nc(SC2C=CS(=O)(=O)C2)n[nH]1 (stereo not drawn) 5.25%
COC(=O)CNc1nc(-c2cccnc2)nc2ccccc12 -12.5%
O=C1C=C(O)CC(c2cccs2)C1 (stereo not drawn) -0.0121%
COc1ccc2[nH]c(C)c(C(=O)CN3CCOCC3)c2c1 12.7%
O=C(O)CCCC(=O)N1CCN(C(c2ccccc2)c2ccccc2)CC1 1.43%
COc1ccc(C=NCCC2(O)CC(C)N(C)CC2C)cc1 (stereo not drawn) -0.876%
Cc1c(=O)n(OCc2c(F)cccc2F)c2ccccc2[n+]1[O-] -5.17%
COc1ccc(-c2onc(C)c2-c2ccccc2)c(O)c1 -16.7%
O=C(O)c1ccc(COc2c(F)c(F)c(F)c(F)c2F)o1 4.64%
O=C(O)C(O)c1ccco1 (stereo not drawn) -5.38%
CCCCOc1ccc(-c2nnc(N)s2)cc1 2.03%
COC(=O)CSCC(=O)Nc1cc2c(cc1C(C)=O)OCO2 -1.75%
Cc1nnc2n(-c3ccccc3)c(=O)c3c4c(sc3n12)CCCC4 21.9%
Cc1cccc2c1NC(C)CC2C (stereo not drawn) 9.08%
